Experimental data from PubChem BioAssay AID1532 (PCMD, 2009).
The whole screen tested about 110,000 compounds, of which about 420 (0.38%) were called active. Rule as the data show it: active = inhibition above about 30% (passing the limit was not always enough); inconclusive = no clear call, values can overlap the other calls. The entries come from a sample that favours actives as a whole.

Test system: RmlC (dTDP-4-dehydrorhamnose 3,5-epimerase) and RmlD (dTDP-4-dehydrorhamnose reductase), coupled enzyme assay
Test: RmlC and RmlD coupled enzyme inhibitors, primary screen, biochemical, 384-well, compound mixtures, retest (AID 1532)
Settings: 384-well mixture HTS, at 5.5 µM, stronger effect = higher value
[1] = measured here: mean retest inhibition

Compound	inhibition	inhibition [1] [%]
O=C1N[C@H](Cc2ccccc2)C(=O)N[C@H]1Cc1cn(S(=O)(=O)c2ccccc2)c2ccccc12	-14.5% (inactive)	
COc1ccc(CNC(=O)[C@@H]2CC=C[C@@H]3CCN(C4CC4)C(=O)[C@@H]32)cc1	4.14% (inactive)	
C#CCOCCOCCOCCNc1nc(N2CCN(C(=O)C([C@@H](C)CC)n3cc(C(N)COC(=O)C(F)(F)F)nn3)CC2)nc(N2CCN(C(=O)[C@H](Cc3ccc(O)cc3)n3cc(C(N)[C@H](C)CC)nn3)CC2)n1 (stereo not given in full)	-15.9% (inactive)	
CN(Cc1ccccc1)C(=O)COc1ccccc1	-9.33% (inactive)	
C=C1CCN([C@@H](Cc2ccccc2)C(=O)N2CCOCC2)S(=O)(=O)c2ccccc21	-7.13% (inactive)	
O=c1oc2cc(O)ccc2cc1-c1ccc(F)cc1	136% (active)	118
COc1ccc(C#Cc2c(-c3ccc(OC)cc3)oc3ccc(-c4ccc5c(c4)OCO5)cc23)cc1		110
CCOC(=O)c1sc(NC(=O)CSc2nc3c(c(=O)n2-c2ccccc2)SCC3)c(C(=O)OCC)c1C	-104% (inactive)	
O=C(NCC1CC1)c1onc(CSc2ccccc2)c1C(=O)NCC1CC1	-3.31% (inactive)	
COC(=O)COc1cccc2c(=O)n(CC(=O)NCCc3ccc(OC)c(OC)c3)ccc12	9.94% (inactive)	
CC(Sc1nc2c([nH]c3ccccc32)c(=O)n1C)c1ccccc1 (stereo not given)	-7.85% (inactive)	
CC1(OC(=O)CCc2ccccc2)C(=O)C=C2C=C(c3ccc(C#N)cc3)N(CCc3ccccn3)C=C2C1=O (stereo not given)	3.85% (inactive)	
c1ccc(-c2cn3c(n2)CCc2ccc4cccnc4c2-3)cc1	-52.8% (inactive)	
CCCCN1C(N)=NC[C@@H]1Cc1ccccc1	-9.09% (inactive)	
COC(=O)c1ccc(C(NC(=O)OCc2ccccc2)/C(F)=C/[C@@H](C)C(=O)O)cc1 (stereo not given in full)	3.33% (inactive)	
CC1(C)CC[C@]2(C(=O)O)CC[C@]3(C)C(=CCC4[C@@]5(C)CC[C@H](O)C(C)(C)C5[C@H](O)C[C@]43C)[C@@H]2C1 (stereo not given in full)	-10.3% (inactive)	
O=c1c(-c2ccccc2)coc2cc(O)ccc12	44.3% (inactive)	18
NC(N)=NCCCc1cn(CC(=O)N2CCNCC2)nn1	-8.74% (inactive)	
CCC(=O)Nc1cccc(C2=NOC3(C2)C[C@@H](C(N)=O)N(C(=O)c2cc([N+](=O)[O-])cc([N+](=O)[O-])c2C)C3)c1 (stereo not given in full)	4.35% (inactive)	
CC(C)[C@@H]1NC(=O)c2cc([N+](=O)[O-])cc(I)c2NCCC[C@@H](C(=O)NC(CC(=O)O)C(N)=O)NC(=O)[C@H](CO)NC1=O (stereo not given in full)	-19.9% (inactive)	

Compound	inhibition	inhibition [1] [%]
C=C1CCN([C@H](C(=O)NCc2cc(OC)c(OC)c(OC)c2)C(C)C)S(=O)(=O)c2ccccc21	5.25% (inactive)	
CC(=O)N[C@H]1[C@H]([C@H](O)[C@H](O)CO)OC(C(=O)O)=C[C@@H]1O	1.59% (inactive)	
COc1ccc(CNC(=O)c2cc3c(=O)n4ccccc4nc3n(CC3CCCO3)c2=N)cc1 (stereo not given)	-12.4% (inactive)	
CC(=O)Nc1cccc(-c2cnc3ccccc3n2)c1	13.8% (inactive)	
c1ccc(-c2ccnc3nc(-n4cccc4)nn23)cc1	-3.61% (inactive)	
C#CCNC(=O)[C@H](Cc1ccc(C(=O)c2ccccc2)cc1)NC(=O)OC(C)(C)C	-13.5% (inactive)	
COC(=O)Cc1cc(=O)oc2c(C)c(O)ccc12	115% (active)	108
CC(=O)c1ccc2c(ccc3ccccc32)c1	5.48% (inactive)	
COc1ccc(COCCN2CCN(S(=O)(=O)c3ccccc3)CCC2=O)cc1	2.31% (inactive)	
Cc1nc(C(=O)Nc2ccc(Cl)cc2)sc1C1(C)CC(c2ccccc2)=NO1 (stereo not given)	7.11% (inactive)	
COc1ccc(-c2cc3ccc(OCc4nn[nH]n4)cc3oc2=O)cc1	94.2% (inactive)	82.7
CN1CCN(C(=O)C2=C[C@H](c3ccc4c(c3)OCO4)C[C@H](OCc3ccc(CO)cc3)O2)CC1	8.25% (inactive)	
CCOC(=O)N1CCN(C(=O)c2cc3c(ccc4ccccc43)oc2=O)CC1	2.38% (inactive)	
CN(C(=O)C1CCOC1)c1nnc(-c2cccnc2)s1 (stereo not given)	-5.38% (inactive)	
C[C@@H]1NC(=O)c2cc([N+](=O)[O-])cc(F)c2NCCC[C@@H](C(N)=O)NC(=O)[C@H](CC(N)=O)NC1=O	5.67% (inactive)	
COC(=O)CCCC1=CC2=CC(=O)C(C)(OC(=O)c3cccs3)C(=O)C2=CN1c1cccc(C#N)c1 (stereo not given)	-9.55% (inactive)	
COc1ccc(CNC(=O)C2(CC3CC(c4ccccc4)=NO3)CCN(C(=O)c3cccc(O)c3)CC2)cc1 (stereo not given)	-4.7% (inactive)	
Cc1nc(-c2ccccc2)sc1C1(C)CC(c2cccnc2)=NO1 (stereo not given)	1.85% (inactive)	
COC(=O)C1=C(C(=O)OC)[C@@H]2N(C)c3ccccc3[C@@]23C[C@@H](C(=O)OC)N(C(C)=O)C3=N1	1.9% (inactive)	
Cc1c(NC(=O)c2coc(=O)c(Br)c2)c(=O)n(-c2ccccc2)n1C	75.6% (active)	104
